Source: PubChem BioAssay AID1962 (The Scripps Research Institute Molecular Screening Center, 2009)
The whole screen tested about 300,000 compounds, of which about 2,500 (0.83%) were called active. The sample as a whole holds a higher share of actives than the screen did. A number with no mark means an inactive call.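 How the source made its calls: active means inhibition above the mean of all tested compounds plus 3 SD, set per screening campaign (cut at about 24% in these data); inactive means the rest.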

These compounds were tested on tRNA 2'-phosphotransferase TPT1 (Candida albicans SC5314) (assay: tRNA 2'-phosphotransferase blockers, C. albicans – biochemical, fluorescence polarization, primary screen (AID 1962;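 further: plate controls were DMSO alone for no effect and ferristatin control at 100 nM for full effect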)). Conditions: recombinant caTPT1, FP RNA substrate dephosphorylation; at 5 µM; stronger effect = higher value.

| SMILES | inhibition |
| --- | --- |
| Cc1cc(NC(=O)Nc2c[nH]c(=O)[nH]c2=O)ccc1Br | 0.27% |
| CCOc1cc(/C=C(\C#N)c2nc(-c3cccs3)c(NC(C)=O)s2)ccc1O | 111% (active) |
| CCOC(=O)/C(C#N)=C/c1ccc(N2CCN(Cc3ccccc3)CC2)cc1 | 48% (active) |
| Cc1cc(/C=C2/SC(=O)N(CC(=O)N3CCCC3)C2=O)c(C)n1C | -4.95% |
| COc1cccc(OC)c1C(=O)Nc1sc2c(c1C(N)=O)CCCC2 | -0.1% |
| COc1cc2c(cc1O)[C@H](Cc1ccc(Oc3cc(C[C@@H]4NCCc5cc(OC)c(O)cc54)ccc3O)cc1)NCC2 | 30% (active) |
| Cc1cc(C)nc(N/N=C/c2ccc([N+](=O)[O-])o2)n1 | -2.07% |
| CN1C(=O)CC(c2ccccc2)C1=O (stereo unspecified) | -3.97% |
| N#C/C(=C/c1ccc(N2CCOCC2)o1)C(=O)N1CCOCC1 | 158% (active) |
| CCN1CCN(C(=O)N[C@@H](C(=O)N[C@@H]2C(=O)N3C(C(=O)O)=C(CSc4nnnn4C)CS[C@H]23)c2ccc(O)cc2)C(=O)C1=O | -2.09% |
| O=C(N/N=C/c1cccnc1)c1cc2ccccc2cc1O | -1.97% |
| Oc1ccc(N=Cc2c(O)ccc3ccccc23)cc1 | 78.9% (active) |
| COc1ccccc1NC(=O)COC(=O)c1ccccc1SCC(=O)N1CCCC1 | 0.11% |
| CCOC(=O)c1cc2c(=O)[nH]c(C(Cl)(Cl)Cl)nc2o1 | 1.15% |
| Cc1ccn2c(c1)nc(=O)c1cc(S(=O)(=O)N3CCC(C)CC3)ccc12 | 0.45% |
| COc1cc(NC(=O)C2=CC(c3ccco3)=NS(=O)(=O)N2C)cc(OC)c1OC | -0.29% |
| COC(=O)c1ccc(Sc2ccc(F)cc2)c(N)c1 | 1.95% |
| CC(C)(Oc1ccc(C2CC2(Cl)Cl)cc1)C(=O)O (stereo unspecified) | -2.25% |
| COC(=O)Cn1cnc2scc(-c3ccc(C)c(C)c3)c2c1=O | 1.3% |

| SMILES | inhibition |
| --- | --- |
| CCOc1ccc(-n2c(O)c(/C=N/Nc3nc(C)cc(C)n3)c3ccccc3c2=O)cc1 | -0.65% |
| O=C(O)CCC(=O)NCc1ccc(C(=O)O)cc1 | -6.54% |
| O=C(Nc1ccc(S(=O)(=O)Nc2nccs2)cc1)c1cc(-c2ccncc2)nc2ccccc12 | 42.7% (active) |
| CCOc1ccc(/C=C/C(=O)N(CC)CC(=O)NCc2cccs2)cc1OC | -3.86% |
| CCC(C)CCN1CCN=C1N(C)C (stereo unspecified) | 0.6% |
| CC(=O)c1ccc(N2C(=NC(=O)C(C)C)SC3CS(=O)(=O)CC32)cc1 (stereo unspecified) | -0.98% |
| CCOc1cc(-c2cc(-c3ccc(NC(C)=O)cc3)nc(N)c2C#N)ccc1O | 2.32% |
| COc1ccc(Br)cc1/C=N/n1c(C)nnc1C | -0.28% |
| COCCNC(=O)C1CCN(C(=O)C2CC(=O)N(c3ccc(C)cc3)C2)CC1 (stereo unspecified) | 1.54% |
| N#C/C=C(/c1ccc(F)cc1)N1CCOCC1 | -0.18% |
| COc1ccc(/C=C2\SC(=S)N(CCC(=O)Nc3cccc(C(=O)O)c3)C2=O)cc1OC | 1.59% |
| Cc1ccc(NC(=O)Nc2nnc(-c3ccncc3)s2)cc1 | -0.82% |
| O=C(Cc1c[nH]c2ccccc12)OCCOC(=O)Cc1c[nH]c2ccccc12 | 0.4% |
| COc1ccc(N2CCN(C(=O)/C(C#N)=C/c3ccccc3)CC2)cc1 | 19.5% |
| CN1C/C(=C/c2cccs2)C(=O)/C(=C\c2cccs2)C1 | -2.84% |
| S=C(Nc1cccc(Br)c1)N1CCn2cccc2C1c1cccnc1 (stereo unspecified) | 1.48% |
| COc1ccc(OCCCn2cccc2/C=C2/C(=N)N3OC(C)=CC3=NC2=O)cc1 | 0.42% |
| CCOc1ccc(NC(=O)c2ccc(NC(=O)C3CCCO3)cc2)cc1 (stereo unspecified) | 1.62% |
| O=C1NCC(=O)N(Cc2ccccc2)/C1=C/c1ccccc1 | 1.04% |

| SMILES | inhibition |
| --- | --- |
| Cc1ccc(CNC(=O)c2cc(-c3ccccc3C)n(CC3CC(c4cccc([N+](=O)[O-])c4)=NO3)n2)cc1 (stereo unspecified) | -1.39% |
| O=C(NC1CCCCC1)C1CCCN(S(=O)(=O)c2ccc(Br)s2)C1 (stereo unspecified) | -22.4% |
| COc1cc(N2CCCC2)c(OC)cc1/C=C(/C#N)c1cccc(Br)c1 | 103% (active) |
| CCCCCCc1ccc(O)cc1O | 2.21% |
| CCOc1ccc(OCc2ccc(C(=O)Nc3cccc(C)n3)o2)cc1 | -2.96% |
| Cc1ccc(S(=O)(=O)N2CCN=C2SCc2c(F)cccc2Cl)cc1 | -3.87% |
| O=S(=O)(c1cccc(Cn2nnc(-c3ccc(F)cc3)n2)c1)N1CCOCC1 | 0.07% |
| O=C(O)C(c1ccccc1)N1C(=O)/C(=C\c2ccc(-c3cccc(Cl)c3)o2)SC1=S (stereo unspecified) | 134% (active) |
| CC1=C(C(=O)OC2CCCCC2)C(c2ccccc2F)NC(=O)N1 (stereo unspecified) | 1.28% |
| C[n+]1ccc(/C=C/c2c[nH]c3ccccc23)cc1 | 56% (active) |
| CCOc1ccc(-n2c(O)c(/C=N/c3ccnn3Cc3ccncc3)c3ccccc3c2=O)cc1 | 44.3% (active) |
| Cc1cccn2c(=O)c(/C=C(\C#N)C(N)=O)c(N3CCCCCC3)nc12 | -0.44% |
| C/C(=N\Nc1nc(N2CCOCC2)nc(N2CCOCC2)n1)c1ccc([N+](=O)[O-])cc1 | 0.13% |
| CCOC(=O)c1c(NC(=S)NC)sc2c1CCCC2 | -1.5% |
| CCCOc1ccc(Cn2c(O)cc(=O)[nH]c2=O)cc1 | 48.6% (active) |
| COc1ccccc1C(=O)NNC(=O)CCN1C(=O)/C(=C\c2ccccc2)SC1=S | -5.63% |
| CC1=C(C(=O)Nc2ccccc2)C(c2ccco2)C(C#N)=C(SCC(N)=O)N1 (stereo unspecified) | -4.83% |
| Cc1ccccc1OC/C(O)=C(\C#N)c1nc2ccccc2[nH]1 | 2.58% |
